The values below come from PubChem BioAssay AID493243 (Broad Institute, 2011).

Each structure is given as a SMILES string. Calls of active or inactive are those of the source. The rule behind the calls is not given here.

The assay is described as follows: compounds quenching green fluorescent protein signal – biochemical, plate reader, dry powder, artefact control, dose response (AID 493243). The settings on record: GFP fluorescence counter-screen; series mostly up to 35 µM.
Consider `Nc1cn(-c2ccccc2)nc1-c1ccc(F)cc1`, for which the AC50 entry is “inactive”.
For `Cc1ccccc1-n1ncc2c([N+](=O)[O-])cc([N+](=O)[O-])cc21` the value was 9.4 µM (active); for `Cc1oc2c(c1C(=O)NCc1cccnc1)C(=O)c1ccccc1C2=O`, 3.57 µM (active); for `Cc1oc2c(c1C(=O)NCc1ccccn1)C(=O)c1ccccc1C2=O`, 1.04 µM (active).
Regarding `Cn1nc(-c2ccccn2)nc2c(=O)n(C)c(=O)nc1-2`, the half-maximal activity concentration (AC50) was 0.752 µM (active).
